Data taken from PubChem BioAssay (NCI).
The panel holds about 83,000 compounds, 20% with a hit somewhere; the sample as a whole holds those more often.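 Single-concentration screen, 48 h exposure, 96-well plates. Endpoint: percent growth. Below 10 = active.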

Columns and labels:
Experiment in all cases: NCI-60 one-dose screen, 48 h (100 = growth as untreated, 0 = no growth, -100 = all killed)
HCT-15 colon = conditions: 10 µM unless noted
SNB-75 CNS = conditions: 10 µM unless noted
SNB-19 CNS = conditions: 10 µM unless noted
U251 CNS = conditions: 10 µM unless noted
PC-3 prostate = conditions: 10 µM unless noted
SK-MEL-5 melanoma = conditions: 10 µM unless noted
UACC-62 melanoma = conditions: 10 µM unless noted
LOX IMVI melanoma = conditions: 10 µM
SK-MEL-28 melanoma = conditions: 10 µM unless noted

Measured: growth

CC(=O)[C@@]1(O)CC[C@H]2[C@@H]3CC[C@@H]4CC(=O)CC[C@]4(C)[C@H]3[C@@H](O)C[C@@]21C
inactive: HCT-15 colon 103% | SNB-75 CNS 92.7% | SNB-19 CNS 103% | U251 CNS 94.8% | PC-3 prostate 86.1% | SK-MEL-5 melanoma 99.4% | UACC-62 melanoma 94.7% | LOX IMVI melanoma 96.7% | SK-MEL-28 melanoma 99.4%

O=C(O)c1ccc([N+](=O)[O-])cc1S(=O)(=O)O
inactive: HCT-15 colon 106% | SNB-75 CNS 118% | SNB-19 CNS 105% | U251 CNS 94.9% | PC-3 prostate 100% | SK-MEL-5 melanoma 99.7% | UACC-62 melanoma 101% | LOX IMVI melanoma 98.1% | SK-MEL-28 melanoma 103%

O=[n+]1ccn([O-])c2ccccc21
inactive: HCT-15 colon 110% | SNB-75 CNS 92% | SNB-19 CNS 102% | U251 CNS 100% | PC-3 prostate 92.1% | SK-MEL-5 melanoma 93.2% | LOX IMVI melanoma 97.4% | SK-MEL-28 melanoma 108%

ClCc1cccc2c(CCl)cccc12
inactive: HCT-15 colon 73.8% | SNB-75 CNS 88% | SNB-19 CNS 70.4% | U251 CNS 56.6% | PC-3 prostate 65.9% | SK-MEL-5 melanoma 77.6% | UACC-62 melanoma 64% | SK-MEL-28 melanoma 83.7%

CSCCC(NC(=O)C(Cl)Cl)C(=O)O (stereo unspecified)
inactive: HCT-15 colon 102% | SNB-75 CNS 85.6% | SNB-19 CNS 107% | U251 CNS 90.9% | PC-3 prostate 89% | SK-MEL-5 melanoma 99.8% | UACC-62 melanoma 95.8% | LOX IMVI melanoma 98.4% | SK-MEL-28 melanoma 97%

CCN(C(=O)Nc1ccccc1Cl)c1ccccc1
inactive: HCT-15 colon 94.1% | SNB-75 CNS 117% | SNB-19 CNS 103% | U251 CNS 96.8% | PC-3 prostate 94.6% | SK-MEL-5 melanoma 101% | UACC-62 melanoma 104% | SK-MEL-28 melanoma 113%

O=C(O)CC1=CCCCC1
inactive: HCT-15 colon 98.1% | SNB-75 CNS 89.6% | SNB-19 CNS 97.2% | U251 CNS 105% | SK-MEL-5 melanoma 101% | UACC-62 melanoma 98% | LOX IMVI melanoma 94.5% | SK-MEL-28 melanoma 95.5%

O=Cc1c(O)c2ccccc2[nH]c1=O
inactive: HCT-15 colon 95.2% | SNB-75 CNS 77.9% | SNB-19 CNS 104% | U251 CNS 94.3% | PC-3 prostate 94.4% | SK-MEL-5 melanoma 95.1% | LOX IMVI melanoma 98.5% | SK-MEL-28 melanoma 107%

Cc1cc(CC(=O)NCCO)n(CCO)c(=O)c1
inactive: HCT-15 colon 109% | SNB-75 CNS 95.3% | SNB-19 CNS 103% | U251 CNS 97.9% | PC-3 prostate 104% | SK-MEL-5 melanoma 104% | UACC-62 melanoma 105% | LOX IMVI melanoma 98.8% | SK-MEL-28 melanoma 118%

O=C(O)c1ccc(OCc2ccccc2)cc1
inactive: HCT-15 colon 109% | SNB-75 CNS 87.8% | SNB-19 CNS 95% | U251 CNS 93.7% | PC-3 prostate 90.4% | SK-MEL-5 melanoma 96.2% | UACC-62 melanoma 95.6% | LOX IMVI melanoma 98.3% | SK-MEL-28 melanoma 101%

C[C@H](CCC[C@H](C)OS(=O)(=O)c1ccccc1)OS(=O)(=O)c1ccccc1
inactive: HCT-15 colon 101% | SNB-75 CNS 88% | SNB-19 CNS 94.5% | U251 CNS 108% | PC-3 prostate 108% | SK-MEL-5 melanoma 114% | UACC-62 melanoma 89.8% | LOX IMVI melanoma 101% | SK-MEL-28 melanoma 118%

Oc1ccc2ccccc2c1CN1CCOCC1
inactive: HCT-15 colon 107% | SNB-75 CNS 95.6% | SNB-19 CNS 110% | U251 CNS 110% | PC-3 prostate 99.9% | SK-MEL-5 melanoma 113% | UACC-62 melanoma 111% | LOX IMVI melanoma 115% | SK-MEL-28 melanoma 107%

COC(CCCl)c1ccc(Cl)cc1 (stereo unspecified)
inactive: HCT-15 colon 98.3% | SNB-75 CNS 84.4% | SNB-19 CNS 110% | U251 CNS 93.3% | PC-3 prostate 108% | SK-MEL-5 melanoma 101% | UACC-62 melanoma 107% | LOX IMVI melanoma 101% | SK-MEL-28 melanoma 106%

CCCCCCCCCCCCCC/C=C\C(CC(=O)O)C(=O)O (stereo unspecified)
inactive: HCT-15 colon 107% | SNB-75 CNS 90.1% | SNB-19 CNS 103% | U251 CNS 107% | PC-3 prostate 96.2% | SK-MEL-5 melanoma 104% | UACC-62 melanoma 100% | LOX IMVI melanoma 110% | SK-MEL-28 melanoma 108%
